Only some compounds are listed: those with a hit (about 8% of all), similar ones and a draw of the others.
KB-V1 cytotox: qHTS assay for MDR1-selective chemotherapeutics: Primary screen using the drug-selected MDR subline cells KB-V1. 400,000 compounds, 3.4% hits. AID 1347076, 2019. KB-V1 MDR cells viability, CellTiter-Glo, 72 h. Potency, µM (titrated, usually from 46.1 µM), most hits filed as cytotoxic; further: nearly all actives have a fitted effect of over 60% in size
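Cytotoxicity via CellTiter-Glo luminescence after 72 h compound exposure at 37 degrees C. Cells: drug-selected KB-V1 line, DMEM phenol-red free plus 10% FBS. Compounds tested at multiple concentrations; normalized data fitted to concentration-effect curves.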
MCF10A rereplic: A quantitative high throughput screen for small molecules that induce DNA re-replication in MCF 10a normal breast cells. MCF 10A DNA re-replication, Hoechst nuclear intensity, 48 h. Potency, µM (titrated, usually from 46.1 µM), hits mostly activators. 350,000 compounds, 2.9% hits. AID 624296, 2012; further: nearly all actives have a fitted effect of over 50% in size
HT1080-NT tox: qHTS for induction of synthetic lethality in tumor cells producing 2HG: qHTS for the HT-1080-NT fibrosarcoma cell line | Potency, µM (doses to about 46.1 µM), actives largely listed as cytotoxic | 360,000 compounds, 1.6% hits | HT-1080-NT fibrosarcoma viability, CellTiter-Glo ATP luminescence, 48 h | AID 686970, 2013;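 further: NT is the 2HG producing partner of a matched IDH1 knockdown line; nearly all actives have a fitted effect of over 55% in size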
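Read-out is CellTiter-Glo luminescence after 10 minutes at room temperature, following 48 hours' compound treatment of HT-1080-NT cells (750 cells/well, RPMI, 5% FBS, 37 degrees C).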
KB-3-1 tox: qHTS assay for MDR1-selective chemotherapeutics: Primary screen using the parental adenocarcinoma cell KB-3-1; KB-3-1 viability, CellTiter-Glo ATP luminescence, 72 h; Potency, µM (doses to about 46.1 µM), most hits filed as cytotoxic; 400,000 compounds, 1.4% hits; further: nearly all actives have a fitted effect of over 60% in size
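72 h, 37 °C compound treatment of KB-3-1 parental cells; CellTiter-Glo added, 10 min, luminescence read. Data corrected against DMSO-only plates and normalized before curve fitting.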
SW480 rerep: A quantitative high throughput screen for small molecules that induce DNA re-replication in SW480 colon adenocarcinoma cells; Potency, µM (top dose mostly 46.1 µM), hits mostly activators; SW480 DNA re-replication, Hoechst DNA content imaging, 48 h; AID 624297, 2012; 340,000 compounds, 1.8% hits; further: nearly all actives have a fitted effect of over 55% in size
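Image-based DNA-content assay: after two days of treatment, nuclei were labelled with the DNA dye Hoechst and imaged, and hits were compounds raising the count of nuclei showing high fluorescence intensity.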
HT1080 IDH1KD tx: qHTS for induction of synthetic lethality in tumor cells producing 2HG: qHTS for the HT-1080-IDH1KD cell line | Potency, µM (series often up to 46.1 µM), actives largely listed as cytotoxic | 360,000 compounds, 2% hits | HT-1080 IDH1 knockdown viability, ATP luminescence, 48 h
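Using the IDH1-knockdown HT-1080 line run in the same batch and compound series as the NT line, viability after 48 h at 37 °C was determined by CellTiter-Glo luminescence and expressed as % activity.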
A number is an active result; n = inactive; u = inconclusive; x = no result shown; [ ] = another dose, or the depositor's remark. The call rests on the fitted dose curve; in most records, active means well fitted curve in the direction sought with a large enough effect; inconclusive means small, poorly fitted or top-dose-only effect, or another doubt; inactive means no such curve, though single readings can be large; an effect the other way counts as inactive or inconclusive.

SMILES	KB-V1 cytotox	MCF10A rereplic	HT1080-NT tox	KB-3-1 tox	SW480 rerep	HT1080 IDH1KD tx
CCC(CC)c1nn2c(N)c(/C=C3\C=Nc4ccccc43)c(=O)nc2s1	n	3.3µM	n	n	u	n
O=C(c1cccs1)N1CCN(CCCc2ccccc2)CC1	12µM	n	n	n	n	n
COc1ccc(C2CC(=O)c3c([nH]c(C(=O)OC(C)C)c3C)C2)cc1OC (stereo not drawn)	2.6µM	n	n	n	n	n
Cc1ccnc(NC(=S)N2CCN(c3cccc([N+](=O)[O-])c3)CC2)c1	n	x	x	n	x	x
COc1cc(NC(=O)CSc2nnc3ccccn23)cc(OC)c1	n	n	n	n	n	n
Cc1ccc(C(C)C)c(OCc2nn(CC(=O)c3ccc(Cl)cc3)c3[n+]2CCCCC3)c1	n	u	u	u	u	18µM
COCCNC(=S)N1CCN(c2cccc(C)c2C)CC1	21µM	n	n	n	n	n
CCc1ccc(C2N3CC4(C)CN2CC(c2ccccc2)(C3)C4=O)cc1 (stereo not drawn)	u	x	x	n	x	x
COc1ccc(C=C(C(C)=O)C(=O)c2ccccc2)cc1	n	x	23µM	n	x	23µM
COc1cc([C@@H]2c3cc4c(cc3[C@H](O)[C@H]3COC(=O)[C@@H]23)OCO4)cc(OC)c1OC	u	x	x	1.8µM	x	x
Cc1csc2nc(O)c(C(=O)NC3CCCCC3)c(=O)n12	21µM	n	n	n	n	n
CCOc1cccc(-c2nnc3sc(-c4cccs4)nn23)c1	5.2µM	n	n	n	n	n
CC1=CC(=O)N(c2cccc(C(F)(F)F)c2)C1c1ccc(Cl)cc1 (stereo not drawn)	14.6µM	u	n	n	n	n
CCCOc1ccc(CNC(=O)c2cc3ccccn3n2)cc1	n	x	x	n	x	x
COc1ccc(C2CC(c3cccs3)=NN2C(=O)CCC(=O)O)cc1 (stereo not drawn)	n	n	n	n	n	n
CCn1c(=N)c(C(=O)NC2CCCCC2)cc2c(=O)n3cccc(C)c3nc21	n	x	x	n	x	x
CCCCNC(=O)CN1CCN(c2ncc(NC(=O)c3ccc(Cl)cc3)cc2C(=O)O)CC1	n	x	x	n	x	x
CC(=O)c1ccc(NC(=O)C(C)O/N=C(\N)c2ccccc2)cc1 (stereo not drawn)	23µM	n	n	n	n	n
CCCc1cc(=O)oc2cc(OCc3cc(OC)c(OC)c(OC)c3)c(Cl)cc12	n	u	n	n	n	n
Cc1ccccc1-c1cc2nccc(-c3cc(Cl)ccc3O)n2n1	n	x	x	n	x	x
CCN(CC)c1ccc(/C=C/C2=C3C=CC=CC3NC=C2)cc1 (stereo not drawn)	n	x	x	u	x	x
CCOC(=O)CN1C(=O)C(Sc2n[nH]c(-c3cccc(C)c3)n2)CCc2ccccc21 (stereo not drawn)	21µM	n	u	n	n	u
N#CC(C#N)=C1SC(=Nc2ccccc2)C(=Nc2ccccc2)N1c1ccccc1	u	3.3µM	u	21µM	u	u
O=C(NC(=S)Nc1ccc(S(=O)(=O)N2CCCC2)cc1)c1cccs1	10µM	n	n	n	n	n
CCCn1c(Nc2nc3ccccc3n2C)nc2ccccc21	u	u	13µM	u	u	16µM
SMILES	KB-V1 cytotox	MCF10A rereplic	HT1080-NT tox	KB-3-1 tox	SW480 rerep	HT1080 IDH1KD tx
CSc1ccc(-c2cnc(N3CCC(C(N)=O)CC3)s2)cc1	n	x	x	n	x	x
COc1cc(C(=O)NCc2ccc3c(c2)CCN3C(=O)c2ccc(Cl)cc2)cc(OC)c1OC	n	x	x	n	x	x
Fc1c(-c2ccc3ncnc(NCc4cccs4)c3c2)ccc2c1OCO2	n	x	x	n	x	x
Cc1cc(O)cc2c1O[C@](C)(CCC(=O)O)CC2	x	x	n	x	x	n
CN(C)S(=O)(=O)c1cccc(NC(=O)COc2ccccc2C(=O)Nc2ccccc2)c1	16µM	x	n	u	x	u
Cc1cc(C)n(-c2nc(NCCN(C)C)c3c4c(sc3n2)CCCC4)n1	u	u	21µM	n	u	21µM
COc1cccc(NC(=O)CCc2nc(-c3ccccc3F)no2)c1	n	n	n	n	n	n
COc1ccc(-c2cc3ccc(O)c(CN4CCC(C)CC4)c3oc2=O)cc1OC	n	x	x	n	x	x
COc1ccc(CN2CCN(C(=O)c3cccs3)CC2)cc1	21µM	n	n	n	u	n
COc1cccc(-c2nc(CS(=O)(=O)CC(=O)NCCc3ccc(Cl)cc3)c(C)o2)c1	n	x	x	n	x	x
COc1ccc(OC)c(/C=C/c2nc3ccccc3nc2C)c1	u	x	x	n	x	x
CC(=O)c1sc(NC(=O)CCS(=O)(=O)c2ccc(Cl)cc2)nc1C	n	7.31µM	n	n	u	n
O=C(N/N=C/c1ccc([N+](=O)[O-])s1)c1cccc(Br)c1	u	u	12µM	n	10µM	21µM
COc1cc(C(=O)OCc2cc(=O)n3nc(C4CCCCC4)sc3n2)cc(OC)c1OC	n	x	x	n	x	x
CCOc1ccc(C2CC(=O)c3c([nH]c(C(=O)OC)c3C)C2)cc1OC (stereo not drawn)	u	n	u	n	n	u
COc1ccc(OC)c(CN2CCN(C(=O)c3cccc(S(=O)(=O)Nc4ccc(F)cc4)c3)CC2)c1	15µM	n	n	u	n	n
COc1ccccc1CNC(=O)c1ccc2nc(N3CCCCC3)sc2c1	n	x	x	n	x	x
Cn1c(SCC(=O)N2CCCc3ccccc32)nnc1-c1cccs1	n	n	n	n	n	n
Cc1cccn2c(=O)c3cc(C(=O)NC4CCCCCC4)sc3nc12	n	u	n	n	n	n
Cc1ccccc1NC(=O)c1cccc(NC(=O)c2ccco2)c1	n	n	n	n	n	n
CCC(C)(C)c1ccc(CC(C)CN2C[C@@H](C)O[C@@H](C)C2)cc1 (stereo partly drawn)	x	u	x	x	n	x
Cn1c(/C=C/c2cccc(Br)c2)nc2ccccc2c1=O	u	23µM	u	u	18µM	u
COc1ccc(C2=Nn3c(nnc3-c3ccncc3)SC2)cc1OC	n	u	u	u	16µM	u

Screens as filed in PubChem BioAssay.
